The entries come from a sample that favours hits as a whole.
ROC1-CUL1 inh: human ROC1-CUL1 E3 ligase inhibition; P62877+Q13616; in vitro K48 di-Ub FRET, acceptor:donor ratio, 45 min; inhibition, % at 10 µM; 140,000 compounds, 0.6% hits; in the data active means inhibition above about 25%
Target sequence (P62877 whole entry, looked up): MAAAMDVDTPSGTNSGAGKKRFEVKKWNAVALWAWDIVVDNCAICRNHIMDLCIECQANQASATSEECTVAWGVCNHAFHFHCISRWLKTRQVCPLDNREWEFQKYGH
Target sequence (Q13616 whole entry, looked up): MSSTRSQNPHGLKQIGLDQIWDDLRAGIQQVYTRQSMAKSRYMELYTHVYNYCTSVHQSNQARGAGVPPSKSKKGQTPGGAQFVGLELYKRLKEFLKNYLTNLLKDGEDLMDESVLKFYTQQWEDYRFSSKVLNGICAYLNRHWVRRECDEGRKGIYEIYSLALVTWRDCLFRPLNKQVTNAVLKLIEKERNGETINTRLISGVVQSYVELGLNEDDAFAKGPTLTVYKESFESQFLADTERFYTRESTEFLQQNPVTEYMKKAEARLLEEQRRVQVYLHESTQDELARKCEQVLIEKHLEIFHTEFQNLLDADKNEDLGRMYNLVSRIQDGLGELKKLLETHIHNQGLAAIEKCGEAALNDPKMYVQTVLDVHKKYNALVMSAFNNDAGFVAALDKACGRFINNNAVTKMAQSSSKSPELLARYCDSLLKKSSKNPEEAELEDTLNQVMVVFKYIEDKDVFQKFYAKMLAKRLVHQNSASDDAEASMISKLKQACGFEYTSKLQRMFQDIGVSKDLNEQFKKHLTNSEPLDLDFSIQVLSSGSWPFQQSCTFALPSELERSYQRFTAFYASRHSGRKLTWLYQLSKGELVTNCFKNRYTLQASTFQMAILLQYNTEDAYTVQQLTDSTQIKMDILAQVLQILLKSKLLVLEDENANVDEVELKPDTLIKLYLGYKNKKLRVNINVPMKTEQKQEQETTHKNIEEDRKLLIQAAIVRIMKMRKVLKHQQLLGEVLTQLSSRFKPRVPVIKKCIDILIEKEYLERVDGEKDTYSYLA
* = called active by the depositor.

SMILES	ROC1-CUL1 inh
COc1ccccc1CN1C[C@@H]2C[C@@H](c3ccn[nH]3)N3CCC[C@@]23C1=O	10
Cc1cccc(Cn2c(=O)c3c(nc4n(CCO)c(C)cn34)n(C)c2=O)c1	7
Cc1ccccc1NC(=O)c1ccc(C2CCCN2)s1 (stereo unspecified)	6
C#CCOc1ccc(C(=O)N2C(C)CCCC2C)cc1 (stereo unspecified)	1
COc1ccc(F)cc1S(=O)(=O)N1CCC(C(=O)NC(C)C)CC1	-4
O=C1C(=C/C=C/c2ccccc2Cl)C(=O)N(c2ccccc2)C(=S)N1c1ccccc1	9
CC1=Nc2nc(-c3ccc(Cl)cc3)nn2C(c2cccc(C)c2)C1C(N)=O (stereo unspecified)	3
CCOC(=O)c1c2c(n(Cc3ccccc3)c1CNC(C)C)C(=O)C(=O)c1ccccc1-2	103*
CC(C)C(=O)Nc1ccc(N2CCN(C(=O)C(C)(C)C)CC2)cc1	-2
COc1cc(/C=C2\SC(=Nc3cccc(Br)c3)NC2=O)ccc1OCC(=O)O	30*
CCCCN1CCCC1=Nc1ccc(Br)cc1C#N	-7
COc1ccccc1C1C2=C(N=c3s/c(=C\c4ccccc4O)c(=O)n31)c1ccccc1CC2 (stereo unspecified)	-7
COc1ccc(CNc2c(F)c(F)c3nc4c(cc3c2F)c(-c2ccccc2)nn4C)cc1	96*
CCN=C1CC=CC=C(C(=O)/C=C/c2ccc(CC)cc2)C1=O	-8
O=C(O)c1ccc(-c2ccc(/C=C3\SC(=O)N(CC(=O)N4CCOCC4)C3=O)o2)cc1Cl	-1
Cc1ccc(NC(=S)N/N=C/c2ccc(C#N)cc2)cc1	1
CCOc1cc(/C=C2/C(=O)N(c3cccc(C(=O)O)c3)N=C2C)ccc1OCC(=O)Nc1ccccc1	36*
C#CCOc1ccc(/C=C/c2[nH]c(=O)[nH]c(=O)c2[N+](=O)[O-])cc1OC	3
O=C(/C=C/c1ccc2c(c1)OCO2)Sc1ccc(Cl)cc1	0
Cc1cc(OCC(O)CN2CCN(c3cc(Cl)ccc3C)CC2)ccc1C(C)C (stereo unspecified)	-2
COc1ccc(CCNC(=S)Nc2c(Cl)cncc2Cl)cc1OC	6
CCOC(=O)c1c(-c2ccc(Cl)cc2)csc1NC(=O)C(OC(C)=O)c1ccccc1 (stereo unspecified)	1
COC(=O)c1cc(C(C)(C)C)c(Br)cc1C(C)(C)C	6
CC(C)C(=O)Nc1ccc(N2CCCCC2C)cc1 (stereo unspecified)	2
O=C1NN=C2N=C(C(F)(F)F)C=C(C(F)(F)F)C12 (stereo unspecified)	97*
SMILES	ROC1-CUL1 inh
COc1cc(C(c2c(C)[nH]c3ccccc23)c2c(C)[nH]c3ccccc23)cc(OC)c1O	5
COc1ccc(OC)c(C(=S)N2CCOCC2)c1	-1
CCN=C1CC=C(Br)C=C(C(=O)/C=C/c2ccc(OC)cc2)C1=O	16
CC(C)(O)C(=O)/C=C/c1cccc2ccccc12	54*
COc1cccc(OCC(=O)Nc2nc(-c3ccc(C)cc3C)cs2)c1	-9
O=C1/C(=C/c2ccccc2)N=C(N2CCCCC2)N1c1cccc(Cl)c1	-3
Cc1ncc2c(c1-c1noc(COc3ccc4c(c3)OCO4)n1)CCNC2	12
Clc1ccccc1C1NCCS1 (stereo unspecified)	31*
COc1ccc(C2C3=C(CCCC3=O)OC(=N)C2C#N)cc1COc1ccccc1Cl (stereo unspecified)	-3
O=C(CSc1nc2scc(-c3ccco3)c2c(=O)n1-c1ccccc1)Nc1ccc2c(c1)OCCO2	3
Cc1ccc(C2=C/C(=C\c3c(Cl)cccc3Cl)C(=O)O2)cc1	2
O=C(NCCC1=CCCCC1)c1cc(-c2ccco2)nc2ccccc12	42*
NC(=O)c1ccc(C2CCCN2C(=O)CCC(=O)Nc2cccc(F)c2)s1 (stereo unspecified)	-3
c1ccc2nc3c(nc2c1)c1ccccc1n3CN1CCCCC1	2
C=CCN1C(=O)/C(=C/c2c(OCc3ccccc3C#N)ccc3ccccc23)C(=O)NC1=S	14
C=CCn1c(SCC(=O)Nc2cccc(C(F)(F)F)c2)nc2sc3c(c2c1=O)CCC3	-5
C(/C=C/c1cccc2ccccc12)=C\c1ccccc1	-5
CSc1nc(-c2ccc(Cl)cc2)c(C#N)c(=O)[nH]1	9
CCOC(=O)C(Sc1nnc(CN2c3ccccc3Sc3ccccc32)o1)C(C)=O (stereo unspecified)	-4
Cc1ccc(C(=O)O)cc1-c1ccc(/C=C2\SC(=O)N(Cc3ccc(F)cc3)C2=O)o1	-5
O=C(OCCOc1ccccc1)C(C(F)(F)F)C(F)(F)F	85*
Cc1csc(SCC(=O)N2CCc3c(cnc(C)c3CNC(=O)c3ccccc3F)C2)n1	-2
O=C(Nc1nc2ccccc2s1)c1ccc(C(F)(F)F)cc1	1
Cc1ccc2nc(CCC(C)C3CCC4C5CC[C@@H]6CC(O)CC[C@]6(C)C5CC[C@]34C)[nH]c2c1 (stereo partly specified)	-1
CC(C)c1ccc(/C=C/C(=O)NCc2ccc3c(c2)OCO3)cc1	0
SMILES	ROC1-CUL1 inh
O=C1C2C(c3ccc(Br)cc3)OC3(C(=O)c4ccccc4C3=O)C2C(=O)N1c1ccc(Oc2ccc(Cl)cc2)cc1 (stereo unspecified)	0
CC(C)N1CCN(C2Cc3ccccc3Sc3ccc(Cl)cc32)CC1 (stereo unspecified)	4
O=C(O[C@H]1C[C@H]2OC[C@@H](OC(=O)c3ccccc3)[C@H]2O1)c1ccccc1	-5
CN(C(=S)NC(=O)c1ccccc1Br)c1ccccc1	-2
Cc1ccc(S(=O)(=O)N2CCC(C(=O)OCC(=O)c3ccc(Br)cc3)CC2)cc1	4
CC12CCC(C(=O)Nc3ccc(F)cc3)(c3nc4ccccc4nc31)C2(C)C (stereo unspecified)	8
COC(=O)c1ccc(C(=O)OC)c(NC(=O)Cc2ccc(Br)cc2)c1	4
Cc1ccccc1-c1cnc(-c2ccncc2)nc1C1CCCN(Cc2ccsc2)C1 (stereo unspecified)	7
COc1ccc(-c2cc(C(F)(F)F)c3c(N)c(C(=O)NC(C)c4ccccc4)sc3n2)cc1 (stereo unspecified)	-6
COC(=O)c1cccc(-c2ccc(/C=C3/C(=O)NN(c4ccc(C)c(C)c4)C3=O)o2)c1	4
CC(C)(C)c1ccc(N)c([N+](=O)[O-])c1	1
OC1CCCN(Cc2cn(Cc3ccccc3)nc2-c2ccc3c(c2)OCO3)C1 (stereo unspecified)	1
O=C(/C=C/C(=O)N(c1ccccc1)c1ccccc1)OCC(=O)c1ccccc1	-2
Cc1ccc(C)n1-c1ccc(CC(=O)O)cc1	67*
CCC(C)C(C(=O)O)N1C(=O)CSC1=S (stereo unspecified)	5
COc1ccc(/C=C2/C(=O)NN(c3ccc(I)cc3)C2=O)cc1	2
CCOC(=O)C1=C(C)N=c2s/c(=C\c3ccc(O)c(OC)c3)c(=O)n2C1c1ccc(F)cc1 (stereo unspecified)	-7
CC(C)(C)c1ccc(C(=O)Nc2ccc(Cl)c(Cl)c2)cc1	-4
COc1ccc(CCC(=O)N2CCCC(CCC(=O)N3CCCC3)C2)cc1 (stereo unspecified)	-7
CCOc1cc(NC(=O)C(C(F)(F)F)C(F)(F)F)c(OCC)cc1NC(=O)c1ccccc1	67*
O=C(CSCc1ccc(Cl)cc1)Nc1cccc(C(=O)NN2C(=O)c3ccccc3C2=O)c1	5
CCOCCn1c(=O)c2c(nc3n(-c4cccc(OC)c4)c(C)cn23)n(C)c1=O	4
Brc1ccc(-c2csc(N/N=C/c3cccc(Br)c3)n2)cc1	2
COC(=O)C1C(=N)Oc2c(oc(CO)cc2=O)C1c1ccc(F)cc1 (stereo unspecified)	-7
CCSC(=O)Nc1nc(SCc2ccc(C#N)cc2)n[nH]1	-2

From PubChem BioAssay
